# Compound activity: PubChem, National Center for Advancing Translational Sciences (NCATS)
# Compounds with a hit are over-represented: about 7.2% of the library has one in this group of screens.
# FMDV inh – foot and mouth disease virus antiviral activity | FMDV antiviral cell-based qHTS | Potency, µM (top dose mostly 57.9 µM), without a hit: at the top dose activity change, negative = inhibition, actives largely listed as inhibitors | actives 1.2% (n = 410,000); calls by dose curve; tested in HEK293T cells; note: read-out not given here; nearly all actives have a fitted effect of over 45% in size
# RE007 growth inh – less growth of the S. pombe RE007 Vpr strain; actives 0.21% (n = 360,000); S. pombe RE007 Vpr strain, BacTiter-Glo ATP luminescence, 24 h; Potency, µM (top dose mostly 92.2 µM), inactives show at the highest dose activity change, negative = less growth, actives largely listed as inhibitors; AID 651644; active = well fitted falling curve with a large enough effect; inconclusive = small, poorly fitted or top-dose-only effect; inactive = no such curve, though single readings can be large or run the other way; note: nearly all actives have a fitted effect of over 50% in size
#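 Fission yeast strain RE007, carrying one chromosomally integrated HIV-1 vpr copy, was seeded at OD 0.01 in PMG+AL medium with 23 nL pinned compound. After 24 h at 30 °C and 99% humidity, viability was read by BacTiter-Glo luminescence.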
# Sm TGR inh – blocks Schistosoma mansoni thioredoxin glutathione reductase. actives 3% (n = 360,000). purified TGR, DTNB reduction, TNB absorbance 405 nm. Q962Y6. AID 485364. Potency, µM (series often up to 114 µM), for inactives: at the top dose activity change, negative = inhibition, usual class: inhibitors; note: nearly all actives have a fitted effect of over 60% in size
#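 First, TGR (20 nM dispensed) and NADPH were mixed with compound. Second, a 15 min room-temperature incubation followed. Third, further NADPH and then DTNB were added to start the reaction. Finally, TNB absorbance was monitored kinetically.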
# HCV inhibitor – HCV inhibition; Potency, µM (doses to about 41.8 µM), without a hit: top-dose activity change, negative = inhibition, hits mostly inhibitors; Huh7.5.1 HCVcc-Cre infection, luciferase reporter, 44 h; actives 3.4% (n = 340,000)
#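 Antiviral activity was scored by luciferase reporter output from cells infected with HCVcc-Cre (~0.5 moi) in presence of compound, 44 h infection period, cells seeded 1,000/well 4 h prior.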
# Marburg entry inh – inhibitors of Marburg virus binding or cell entry; AID 540276; Potency, µM (top dose mostly 37.8 µM), without a hit: at the highest dose activity change, negative = inhibition, hits mostly inhibitors; actives 1.8% (n = 300,000); Marburg virus pseudotyped entry inhibition, cell reporter; calls by dose curve; tested in HEK293 cells
# LASV entry inh – Lassa virus entry inhibition; Lassa virus pseudotype entry inhibition, cell reporter; Potency, µM (series often up to 37.9 µM), for the others: top-dose activity change, negative = inhibition, hits mostly inhibitors; actives 1.2% (n = 300,000); AID 540256; calls by dose curve; tested in HEK293 cells; note: nearly all actives have a fitted effect of over 50% in size
# Numbers without * were called inactive; ? = inconclusive; · = no result shown; ! = not confirmed by another sample; [ ] = dose if it differs, or a comment. Unless noted, calls come from the whole dose curve; as a rule, active = well fitted curve in the direction sought with a large enough effect; inconclusive = small, poorly fitted or top-dose-only effect, or another doubt; inactive = no such curve, though single readings can be large; an effect the other way counts as inactive or inconclusive. % is set by controls: 0 for no effect and ±100 for the full control effect; potency is the fitted concentration of half-maximal effect.
SMILES,FMDV inh,RE007 growth inh,Sm TGR inh,HCV inhibitor,Marburg entry inh,LASV entry inh
CCc1ccc(S(=O)(=O)c2cn(C)c3cc(F)c(F)cc3c2=O)cc1,0.0%,·,-5.8%,·,-13.5%[46.1 µM],-21.5%[46.1 µM]
CC(C)(C)C(=O)NNC(=O)c1cc(C(C)(C)C)nn1Cc1ccccc1,0.0%,1.3%,8.5%,8.3%,10µM*,?
CN(C)c1ncnc2sc(-c3ccccc3)cc12,-19.9%,-19.3%,-1.4%,11.2µM*,?,-0.2%[46.1 µM]
Cc1ccc(-c2csc3ncnc(Nc4ccc(N5CCOCC5)cc4)c23)cc1,?,-8.1%,-24.3%,?,?,12.6µM*
O=S(=O)(c1ccccc1)c1nnn2c1nc(N1CCN(c3ccccc3)CC1)c1cc(Cl)ccc12,0.0%,·,26.0%,·,10.9%[46.1 µM],·
Cc1cc(N2CCCCC2)n2ncc(-c3ccccc3)c2n1,?,-0.8%,-0.9%,10µM*,?,4.47µM*
CC(=O)c1c(C)[nH]c(C(=O)C(C)Sc2nnc(NC3CC3)s2)c1C (stereo unspecified),?,?,-21.8%,10µM*,?,?
COc1ccc(OCCN2CCN(C(=O)c3ccc(OC)cc3)CC2)cc1,?,5.1%,-9.1%,10µM*,?,?
CC(=O)OC1CC2(O)C3CCC4CC(O)CCC4(C)C3CCC2(C)C1C1=CC(=O)OC1 (stereo unspecified),?,-19.5%,·,?,?,?
CCc1ccc2c(COC(=O)c3n[nH]c4ccccc34)cc(=O)oc2c1,7.1%,-13.0%,3.1%,10µM*,?,-21.2%
O=c1c2ccccc2nc2n1C(CSCc1ccc(Cl)cc1)CS2 (stereo unspecified),?,3.6%,0.0%,10µM*,?,-21.8%
Nc1c(C(=O)N2CCOCC2)sc2nc3c(cc12)CCCC3,11.2µM*,23.7%,3.0%,-7.0%,?,?
COc1ccc(N2CCN(C(=O)c3ccc(CNS(=O)(=O)c4cccc(OC)c4)cc3)CC2)cc1,-26.1%,14.2%,-15.5%,3.55µM*,-18.6%[46.1 µM],?
CCN1C(=O)[C@H]2[C@@H](c3ccc(-c4ccccc4)cc3)N[C@@](C)(C(=O)OC)[C@H]2C1=O,-16.4%,-8.5%,39.8µM*,16.7%,·,·
Cc1cc(NC(=O)CCc2ccc(-c3ccccc3)o2)no1,-2.5%,6.3%,-67.5%,-4.6%,?,?
CCOC(=O)[C@]12Cc3ccccc3[C@H]1N(Cc1ccccc1)C(=O)c1cc(OC)ccc12,?,12.1%,·,·,·,·
CCC(C(=O)NCCc1cc(OC)ccc1OC)n1nc(C)c2c(C)n(-c3ccccc3)nc2c1=O (stereo unspecified),?,·,1.1%,·,·,-6.3%[46.1 µM]
CSc1nnc(NC(=O)c2nc(S(=O)(=O)Cc3ccccc3F)ncc2Cl)s1,7.08µM*,-7.3%,28.2µM*,?,?,?
Cc1cc(C)cc(NC(=O)C2CCN(S(=O)(=O)c3ccc4c(c3)oc(=O)n4C)CC2)c1,-17.4%,·,-1.5%,·,-1.1%[46.1 µM],2.0%[46.1 µM]
COc1cc(CN2CCC(C(=O)N3CCCC(C)C3)CC2)cc(OC)c1O (stereo unspecified),·,-16.3%,10µM*,-7.9%,-8.9%,-11.8%
O=[N+]([O-])c1cc(-c2nc(-c3cccnc3)no2)ccc1NCc1ccccc1,-21.6%,·,-2.4%,·,?,-10.7%[46.1 µM]
COc1ccc(OC)c(NC(=O)N(C)CCc2c(C)nn(C)c2C)c1,-10.4%,·,-0.9%,·,·,-5.5%[46.1 µM]
COc1ccccc1C(=O)Nc1ccc(N2CCCCC2)cc1,4.7%,-14.7%,0.8%,14.6%,7.94µM*,?
CC(CN1CCNCC1)(NS(=O)(=O)c1ccccc1)c1ccccc1 (stereo unspecified),-7.2%,-8.2%,-25.5%,?,11.2µM*,-21.7%
Cc1cc(C)n(CCC(=O)N/N=C/c2c(O)ccc3ccccc23)n1,-25.7%,3.9%,-0.5%,?,·,·
SMILES,FMDV inh,RE007 growth inh,Sm TGR inh,HCV inhibitor,Marburg entry inh,LASV entry inh
CCN(CCO)c1ccc(NC(=S)Nc2cccc(S(=O)(=O)N(C)C)c2)cc1,-17.4%,-8.6%,39.8µM*,?,?,27.3%
CC(C)CC(=O)NC(=S)Nc1ccc(N2CCN(C(=O)c3cccs3)CC2)cc1,?,-7.8%,?,?,?,5.62µM*
COc1ccc(C(c2nnnn2C2CCCC2)N2CCc3ccccc3C2)cc1OC (stereo unspecified),-5.3%,-15.8%,?,-11.0%,-12.8%,?
CCNC(=O)O/N=C1\CCCCC1c1ccc([N+](=O)[O-])cc1[N+](=O)[O-] (stereo unspecified),-15.5%,-11.1%,12.6µM*,?,·,·
CN1C(=O)NC(=O)/C(=C\c2ccc([N+](=O)[O-])o2)C1=O,-24.3%,-9.8%,7.94µM*,9.9%,-15.4%,1.7%[46.1 µM]
COc1cc(C(C2C(=O)CC(C)(C)CC2=O)C2C(=O)CC(C)(C)CC2=O)cc(OC)c1OC,-1.3%,14.9%,25.1µM*,39.2%,12.4%,10.6%
CCOc1ccc(-n2nc(CO)c(C(=O)NCc3cccs3)n2)cc1,7.2%,·,-6.3%,·,2.6%[46.1 µM],?
CCNS(=O)(=O)c1ccc(CCC(=O)NCCc2ccc(OC)cc2)cc1,-5.8%,17.9%,6.2%,?,6.8%,-12.8%
CCN(CC(=O)Nc1ccc(NC(C)=O)cc1)Cc1c(O)ccc2cc(Br)ccc12,1.5%,-8.9%,0.794µM*,15.1%,15.1%[46.1 µM],-6.0%
Cc1ccc(-n2c(SCC(=O)N3CCc4ccccc43)nc3c([nH]c4ccccc43)c2=O)cc1,0.0%,·,-12.3%,·,·,?
Cc1cc(CN2CCCC(CNC(=O)c3ccc(F)cc3)C2)cc(C)c1O (stereo unspecified),-8.3%,9.6%,35.5µM*,-1.6%,·,·
COc1ccc(C(=O)C(Cc2ccccc2)N(C)C)cc1 (stereo unspecified),37.9%,-3.4%,-19.8%,-2.8%,2.5%,13.7%
COC(=O)c1c(NC(=O)C2CCCO2)sc2c1CCC2 (stereo unspecified),10.9%,-20.5%,-18.7%,5.62µM*,18.8%,-0.2%
O=C(O)c1cccc(Cn2c(Cl)c(/C=N/NC(=O)c3ccco3)sc2=O)c1,6.5%,-13.7%,44.7µM*,30.7%,·,·
COc1ccc(CNC(=O)C2CCN(S(=O)(=O)N3CCCC3)CC2)c(OC)c1,-25.1%,4.1%,0.0%,13.0%,·,·
COc1cc2nc(/C=C/c3cc(OC)c(OC)c(OC)c3)sc2cc1SC,-18.7%,0.8%,-9.2%,10µM*,7.08µM*,?
CC(=O)N1CCCc2ccc(NC(=O)c3ccc(OC(C)C)cc3)cc21,11.2µM*,·,-9.1%,·,·,?
COC(=O)C1=C(C)N(Cc2ccccc2)C(=O)/C1=C\c1ccco1,-19.3%,8.2%,8.91µM*,-19.1%,?,-24.6%[46.1 µM]
CC(=O)Nc1ccc(Nc2nnc(-c3ccc(O)cc3)c3ccccc23)cc1,-25.8%,1.0%,4.5%,?,?,?
CCCc1ccc(Oc2c(-c3ccc(O)c(C)c3O)n[nH]c2C)cc1,20.5%,?,5.3%,?,?,?
CC(=O)OC1CC(OC(C)=O)[C@]2(C)C(CC(OC(C)=O)[C@]3(C)C2CC[C@@]2(C)C(c4ccoc4)C[C@H]4O[C@]432)C1(C)C (stereo partly specified),18.6%,·,·,·,·,·
O=S(=O)(Nc1ccc(S(=O)(=O)N2CCCCC2)cc1)c1ccc(Br)s1,28.5%,6.5%,6.31µM*,2.8%,-4.0%,-1.7%
